# Data as given in PubChem BioAssay (NCI).
# Where “and” joins values, the source holds several entries; their conditions need not be identical. Equal entries are not always repeated. Compounds without any hit were thinned out: in the full panel of roughly 83,000, 20% have a hit.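 Treatment: one concentration, 48 hours, 96-well format. Scoring: percent growth, with anything below 10 considered active.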 Calls of active or inactive are those of the source.
# Experiments:
# Experiment in all cases: NCI-60 one-dose screen, 48 h (100 = growth as untreated, 0 = no growth, -100 = all killed)
# Details in all cases: 10 µM unless noted
# T-47D breast = tested on: T-47D breast
# BT-549 breast = tested on: BT-549 breast
# MDA-MB-435 melanoma = tested on: MDA-MB-435 melanoma
# SW-620 colon = tested on: SW-620 colon
# MCF7 breast = tested on: MCF7 breast
# HCT-116 colon = tested on: HCT-116 colon
# HCC-2998 colon = tested on: HCC-2998 colon
# KM12 colon = tested on: KM12 colon
Compound,growth (T-47D breast),growth (BT-549 breast),growth (MDA-MB-435 melanoma),growth (SW-620 colon),growth (MCF7 breast),growth (HCT-116 colon),growth (HCC-2998 colon),growth (KM12 colon)
Cc1cc(N2CCN(CC(=O)Nc3ccc4c(ccn4Cc4ccccc4)c3)CC2)nc(N2CCCCCC2)n1,42.7% (inactive),65.1% (inactive),60.7% (inactive),56.8% (inactive),20.5% (inactive),38.8% (inactive),64.5% (inactive),37.6% (inactive)
COc1cccc(C2C(C#N)=C(N)Oc3cc(OCCCCCC[P+](c4ccccc4)(c4ccccc4)c4ccccc4)ccc32)c1 (centres undefined),-32.9% (active),-54.3% (active),-77.6% (active),-31.7% (active),-39.2% (active),-81% (active),-68.6% (active),-77% (active)
O=C1C=C(Nc2ccccc2)c2ncccc2C1=O,-48.3% (active),-94.4% (active),-95.3% (active),-70.6% (active),-52.2% (active),-87.9% (active),-89.1% (active),-67.3% (active)
C=C1C(=O)O[C@H]2[C@H]1CC/C(CNS(=O)(=O)c1ccc3ccccc3c1)=C\CC[C@@]1(C)O[C@@H]21,-67.4% (active),-9.57% (active),0.587% (active),-29.8% (active),-56.9% (active),-87.2% (active),-57.7% (active),64.8% (inactive)
NC1=CC(=O)c2cccnc2C1=O,-34.4% (active),9.57% (active),-95.5% (active),-80% (active),-55.5% (active),-56.4% (active),59.9% (inactive),58.9% (inactive)
CC1=C2[C@@H](CC1)[C@]1(C)O[C@@](C(C)C)(C[C@H]1OC(=O)CO)[C@H]2OC(=O)C1CC1c1ccccc1 (some centres undefined),41.5% (inactive),88.8% (inactive),96.7% (inactive),84.6% (inactive),75.1% (inactive),89% (inactive),82.9% (inactive),73.9% (inactive)
O=C1/C(=C/c2cn(-c3ccccc3)nc2-c2ccccc2)SC(=S)N1c1ccc(Cl)cc1,82.1% (inactive),78.2% (inactive),74.1% (inactive),84.4% (inactive),82.2% (inactive),64.1% (inactive),76.3% (inactive),60.5% (inactive)
O=C1CCc2c(sc3[nH]c(=S)n(Cc4ccc(Cl)cc4)c(=O)c23)C1,-3.14% (active),-10.1% (active),11.3% (inactive),16.5% (inactive),6.24% (active),5.99% (active),4.16% (active),-45.8% (active)
Clc1nccc2c(-c3csc(-c4c[nH]c5ccc(Br)cc45)n3)c[nH]c12,17.7% (inactive),53.2% (inactive),36.9% (inactive),-31.1% (active),23.7% (inactive),22.8% (inactive),27.8% (inactive),17.1% (inactive)
Cc1ccc(Cc2cnc(NC(=O)c3cc(C)oc3C)s2)cc1,58.3% (inactive),74% (inactive),4.22% (active),51.6% (inactive),32% (inactive),72.4% (inactive),89.3% (inactive),38.4% (inactive)
Cc1nc2sc(C(=O)Nc3cccc(Cl)c3C)c(N)c2cc1C(O)c1ccccc1 (centres undefined),44.5% (inactive),40.9% (inactive),4.87% (active),24.1% (inactive),16.2% (inactive),8.63% (active),13.4% (inactive),10.5% (inactive)
C=C(CNCCO)[C@@H]1CC[C@]2(CO)CC[C@]3(C)[C@H](CC[C@@H]4[C@@]5(C)CCC(NCCc6ccc(O)cc6)C(C)(C)[C@@H]5CC[C@]43C)[C@@H]12 (some centres undefined),-66.1% (active),-79.2% (active),-95.5% (active),-75.1% (active),-73.4% (active),-94.4% (active),-94.8% (active),-81.2% (active)
Cc1nnc(NS(=O)(=O)c2ccc(N=Nc3ccc(N)nc3N)cc2)s1,114% (inactive),90.4% (inactive) and 108% (inactive),115% (inactive) and 105% (inactive),108% (inactive) and 106% (inactive),105% (inactive) and 106% (inactive),99.7% (inactive) and 103% (inactive),105% (inactive),104% (inactive) and 103% (inactive)
Fc1ccccc1-c1cnn2cc(-c3ccccc3)cnc12,98.1% (inactive),98.7% (inactive),75.6% (inactive),92.2% (inactive),68.1% (inactive),91.3% (inactive),92.8% (inactive),59.3% (inactive)
Cc1ccc(-c2nc(C#N)c(S(=O)(=O)N(C)C)o2)cc1,75.3% (inactive),77.4% (inactive),97.7% (inactive),81% (inactive),46.1% (inactive),63.2% (inactive),93.1% (inactive),95.4% (inactive)
CN(C)C1CCN(C(=O)c2ccc(NC(=O)Nc3ccc(-c4nc(N5CCOCC5)c5cccn5n4)cc3)cc2)CC1,-36% (active),-7.28% (active),1.97% (active),9.03% (active),-4.03% (active),5.84% (active),3.23% (active),5.54% (active)
O=C([C@H]1C[C@H]1c1ccc(S(F)(F)(F)(F)F)cc1)N1CCN(c2cc(Cl)ccc2C(F)(F)F)CC1,74.9% (inactive),106% (inactive),102% (inactive),95.9% (inactive),89.6% (inactive),60.2% (inactive),96.9% (inactive),82.5% (inactive)
COc1c(F)cc(-n2c(C(=O)N3CC(F)C3)cc3cccnc32)cc1F,89.5% (inactive),97.2% (inactive),116% (inactive),104% (inactive),105% (inactive),95.9% (inactive),99.7% (inactive),98.8% (inactive)
CN1C(=O)N(C)C2(c3ccccc3)N(CC(=O)Nc3ccccc3O)C(=O)NC12c1ccccc1 (centres undefined),98.5% (inactive),104% (inactive),106% (inactive),97.4% (inactive),101% (inactive),98.3% (inactive),118% (inactive),105% (inactive)
O=C1/C(=C/c2ccccc2[N+](=O)[O-])Cc2ccccc21,1.93% (active) and 64% (inactive),19.4% (inactive) and 27.3% (inactive),28.4% (inactive) and 36.3% (inactive),-56.2% (active) and -45.4% (active),9.87% (active) and 13% (inactive),-76.6% (active) and -25.5% (active),85% (inactive) and 106% (inactive),52% (inactive) and 32.2% (inactive)
CCn1cc(C(=O)NN=C2CCCC2)c(=O)c2ccc(C)nc21,89% (inactive),83.5% (inactive),86.9% (inactive),93% (inactive),83.4% (inactive),89.1% (inactive),89.6% (inactive),94.7% (inactive)
Cc1ccc(/C=C(\C#N)c2cc3ccccc3[nH]2)cc1,36.1% (inactive),56.9% (inactive),-5.1% (active),16.4% (inactive),22.4% (inactive),32.5% (inactive),65.9% (inactive),31.7% (inactive)
O=C(N=Nc1c(O)[nH]c2ccccc12)Nc1ccccc1Cl,42% (inactive),96.6% (inactive),84.5% (inactive),85.2% (inactive),19.8% (inactive),89.8% (inactive),78.2% (inactive),53.6% (inactive)
COc1ccc(C(=O)N/N=C/c2ccc(O)cc2O)cc1Nc1ccnc(C(F)(F)F)c1,21.6% (inactive),55.6% (inactive),32.7% (inactive),35.8% (inactive),21.9% (inactive),15.6% (inactive),40.9% (inactive),69.4% (inactive)
COc1nc(=O)n(C2C=CC(=O)O2)cc1F (centres undefined),41.7% (inactive),81.2% (inactive),79% (inactive),46.3% (inactive),31.9% (inactive),34.3% (inactive),133% (inactive),103% (inactive)
O=C(CCCCCCCCC(=O)N/N=C\c1ccccc1O)N/N=C\c1ccccc1O,18.1% (inactive),26.9% (inactive),33.8% (inactive),30.2% (inactive),16.9% (inactive),13% (inactive),44.8% (inactive),26.5% (inactive)
COc1cc2c(cc1OCCCOC1=C=C=C(c3ccc4c(c3)c3cc(-c5ccc(OCCCOc6cc7c(cc6OC)C(=O)N6CCC[C@H]6C=N7)cc5)ccc3n4S(=O)(=O)c3ccc(C)cc3)C=C1)N=C[C@@H]1CCCN1C2=O,37.1% (inactive),277% (inactive),44.5% (inactive),6.31% (active),23% (inactive),136% (inactive) and 11.4% (inactive),-43.2% (active),42.1% (inactive)
OB(O)c1ccsc1-c1nc2ccc3[nH]ncc3c2c2c1CCCC2,53.5% (inactive),47.1% (inactive),27% (inactive),22.7% (inactive),49.3% (inactive),26.4% (inactive),66% (inactive),38.1% (inactive)
